EWS-Fli block – EWS/Fli transcriptional activity inhibition | 350,000 compounds, 0.67% hits | inhibition, % at 12.6 µM | AID 651661 | A673 NR0B1-luciferase reporter, viability-normalised;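 active = mean inhibition of at least 50% after viability correction, with every replicate also passing that limit; inconclusive = mean reaches 50% but only one of two replicates passes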;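 also: firefly luciferase signal divided by Alamar Blue viability fluorescence both relative to DMSO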
HIV Env fusion – HIV envelope-mediated fusion inhibition; HeLa-JRFL Env/CEM21 cell fusion, luciferase; inhibition, % at 12.3 µM; 360,000 compounds, 1.1% hits;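 active = mean replicate inhibition score of at least 50 and every replicate individually at or above 50; inconclusive = only one of the two criteria met; inactive = mean below 50 and not all replicates reaching 50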
F508del corr – correctors of CFTR F508del function in bronchial epithelial cells. activity (quench increase), % at 7.58 µM. AID 720511. CFBE cells, YFP halide quenching; stimulated with forskolin plus potentiator P3; % fluorescence drop versus neutral controls. 350,000 compounds, 0.36% hits;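 active = mean added fluorescence quench of at least 8% versus neutral control, with both replicates also reaching 8%; inconclusive = only one of the mean or replicate conditions met; inactive = mean below 8% and not both replicates reaching 8%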;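 also: cells transiently co-express mutant CFTR-F508del with the halide-sensitive YFP; corrector assay measuring rescue of mutant channel to the surface after 24 h compound exposure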
PAX8 inh HTS – PAX8 transcriptional activity inhibition; RMG-I TPO-luciferase reporter, SteadyGlo, 24 h; inhibition, % at 12.6 µM; 360,000 compounds, 1.2% hits;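 active = mean replicate inhibition at least 60% with every replicate also reaching 60%; inconclusive = only one of the two criteria is met; inactive = mean below 60% and not all replicates reaching 60%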;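 also: luciferase light reporting Pax8 driven TPO promoter activity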
GAA850 FXN act – activators of GAA850 frataxin (FXN) promoter; HEK293 lucGAA850 FXN promoter luciferase reporter, 24 h; percent of 10 µM SAHA response; activation, % at 6 µM; 360,000 compounds, 0.56% hits; AID 540364;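 active = activation above the average of all compounds screened plus 3 SD, cutoff fixed separately per campaign, cut at about 7.5% in these data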
Each line names hits and unclear results; the compound was inactive in the other large screens. Shown are actives, neighbours in structure and some others; about 2.5% of the full set was active somewhere.

Cc1ccccc1/C=C/c1cc[n+](C)cc1	none
c1ccc(CSc2nnc(Cc3ccccn3)o2)cc1	PAX8 inh HTS 65.0 (no result: EWS-Fli block, F508del corr)
COc1ccccc1C#Cc1ccc([C@H]2[C@@H](CO)N(C(=O)C3CCCCC3)[C@H]2C#N)cc1	PAX8 inh HTS 90 (no result: GAA850 FXN act)
CCCN1C(=O)/C(=C/c2ccc(C)s2)SC1=Nc1ccc(OC)cc1	none (no result: EWS-Fli block, HIV Env fusion, F508del corr, PAX8 inh HTS)
O=C(O)C[C@@H]1C=C[C@H](NC(=O)Nc2ccccc2)[C@@H](CO)O1	none (no result: GAA850 FXN act)
O=C(NCC1CC1)C1Cc2c(-c3cccc(F)c3)ccnc2O1 (centres undefined)	none
C[C@H](CO)N1C[C@H](C)[C@@H](CN(C)C(=O)C2CCC2)Oc2cc(-c3cccnc3)ccc2S1(=O)=O	none (no result: PAX8 inh HTS, GAA850 FXN act)
CC1Cc2cc(S(=O)(=O)N3CCC(C(=O)N(C)Cc4ccco4)CC3)ccc2N1C(=O)C1CCC1 (centres undefined)	PAX8 inh HTS 61 (no result: EWS-Fli block)
O=C1c2ccccc2C(=O)c2[nH]c(=O)[nH]c21	PAX8 inh HTS 91
Cc1cccc(NC2=C/C(=N/S(=O)(=O)c3cccs3)c3ccccc3C2=O)c1	HIV Env fusion 76 (no result: EWS-Fli block, F508del corr)
O=C(Nc1ccc(C(=O)OC2CCCCC2)cc1)c1ccncc1	HIV Env fusion 74.6
COC(=O)C1CCN(C(=O)c2ccc(Cl)c(S(=O)(=O)NCc3cccnc3)c2)CC1	none (no result: EWS-Fli block, F508del corr, PAX8 inh HTS)
COCC#Cc1cnc2c(c1)C(=O)N([C@@H](C)CO)C[C@H](C)[C@@H](CN(C)C(=O)c1cnccn1)O2	none (no result: PAX8 inh HTS, GAA850 FXN act)
C[C@H](O)C#Cc1ccc([C@@H]2[C@@H](CO)N3CCCCN(C(=O)c4ccncc4)C[C@H]23)cc1	none (no result: HIV Env fusion, GAA850 FXN act)
COc1ccc(C(=O)Nc2ccc3ccccc3n2)c(OC)c1OC	EWS-Fli block 55
COC(=O)c1c(-c2ccc(C)cc2)csc1NC(=O)c1c(-c2ccccc2)noc1C	F508del corr 8.5 (no result: GAA850 FXN act)
CCN1CC(=O)N2[C@@H](CO)[C@H](c3ccc(-c4ccccc4F)cc3)[C@@H]2C1	none (no result: HIV Env fusion, GAA850 FXN act)
CN(CCC#N)C(=O)CC1(Cc2ccccc2)CCOC(C)(C)C1 (centres undefined)	none
O=Nc1c2cc3ccccc3[nH]c-2c2ccccc12	none
COc1ccc(NC(=O)Nc2ccc3c(c2)CC(=O)N([C@H](C)CO)C[C@H](C)[C@@H](CN(C)Cc2ccc(C(F)(F)F)cc2)O3)cc1	PAX8 inh HTS 66.7 (no result: GAA850 FXN act)
Cc1cc(C)nc(N/N=C/c2cccc3ccccc23)n1	PAX8 inh HTS 82.2 (no result: HIV Env fusion)
COc1cc2c(c(OC)c1OC)-c1ccc(OC)c(=O)cc1[C@@H](N(C)CC#CCO)CC2	EWS-Fli block 53.6, PAX8 inh HTS 77.1
CNC[C@H]1Oc2ncc(-c3ccccc3F)cc2C(=O)N([C@@H](C)CO)C[C@H]1C	none (no result: GAA850 FXN act)
Cc1cccc(OCCNC(=O)c2ccc(Cl)c(S(=O)(=O)NCc3cccnc3)c2)c1	EWS-Fli block 57.4, F508del corr 14.3 (no result: HIV Env fusion)
COc1ccc(OC(F)(F)F)cc1CC1(C)C(=O)Nc2cccc(Cl)c21 (centres undefined)	HIV Env fusion 83.2 (no result: PAX8 inh HTS)
CO[C@@H]1CN(C)C(=O)c2ccc(NC(=O)c3cc(C)on3)cc2OC[C@@H](C)NC[C@@H]1C	none (no result: HIV Env fusion, PAX8 inh HTS, GAA850 FXN act)
C=CC[C@H](CC(=O)N(CCO)Cc1ccccc1)C(=O)N[C@@H](COC(=O)[C@H](CC=C)CC(=O)OC(C)(C)C)Cc1c[nH]c2ccccc12	PAX8 inh HTS 103.3
CC(=O)Nc1ccc(NC(=O)c2c([N+](=O)[O-])c(C(C)(C)C)nn2C)cc1	none
CCCNC(=O)N1[C@H](CNC(=O)CC)[C@@H](c2ccc(C3=CCCC3)cc2)[C@@H]1CO	none (no result: HIV Env fusion, GAA850 FXN act)
C[C@H]1CN([C@@H](C)CO)S(=O)(=O)c2ccc(/C=C/c3ccccc3)cc2O[C@H]1CN(C)C(=O)NC1CCCC1	none (no result: GAA850 FXN act)
CC(C)C#Cc1cnc2c(c1)C(=O)N([C@@H](C)CO)C[C@H](C)[C@@H](CN(C)C(=O)Nc1cccc(F)c1)O2	none (no result: HIV Env fusion, GAA850 FXN act)
C[C@H]1CN([C@@H](C)CO)C(=O)c2cc(NS(=O)(=O)c3ccccc3)ccc2O[C@@H]1CN(C)Cc1ccc(Oc2ccccc2)cc1	PAX8 inh HTS 92 (no result: GAA850 FXN act)
Cc1ccc(C2(C)NC(=O)N(CC(=O)Nc3nc(-c4ccccn4)cs3)C2=O)cc1 (centres undefined)	F508del corr 10.0
O=C(c1ccncc1)N1CC(=O)N2[C@H](CO)[C@H](c3ccc(-c4ccccc4)cc3)[C@H]2C1	none (no result: HIV Env fusion, GAA850 FXN act)
CNCc1ccccc1Sc1ccc(O)c(O)c1	PAX8 inh HTS 75.9 (no result: HIV Env fusion)
C=CCn1c(C)cc(C(=O)Cn2ncc(Cl)c(Cl)c2=O)c1C	EWS-Fli block 55, F508del corr inconclusive (no result: HIV Env fusion)
CN1C(=O)c2cc(NC(=O)C3CCCCC3)ccc2OC[C@H]2O[C@H](CC(=O)NCCc3ccncc3)CC[C@@H]21	none (no result: GAA850 FXN act)
CCOC(=O)C(=O)Nc1cccc(C(=O)OCC)c1	none (no result: F508del corr)
COc1ccc(CCn2c(C3CCCCC3)nc3c(c(=O)c4ccccc4n3C)c2=O)cc1OC	none
C/C(Cl)=C\Cn1c(O)c(N=NC(N)=S)c2ccccc21	EWS-Fli block 57.5
CC1=NN(c2nc(-c3ccc(C)cc3)cs2)C(=O)C1N=Nc1ccc(C(N)=O)cc1 (centres undefined)	EWS-Fli block 54.6
O=C(C[C@@H]1CC[C@@H]2[C@H](COC[C@H](O)CN2Cc2cccc(C(F)(F)F)c2)O1)NCc1ccccc1	none (no result: HIV Env fusion, GAA850 FXN act)
O=Nc1c(O)c2ccccc2c2ccccc12	HIV Env fusion 81
C[C@@H]1CCCCO[C@@H](CN(C)CC2CCCCC2)[C@@H](C)CN([C@@H](C)CO)C(=O)c2cc(NC(=O)Nc3ccccc3)ccc2O1	none (no result: GAA850 FXN act)
CC(C)NC(=O)N1CCCCN2[C@H](CO)[C@H](c3ccc(C#Cc4ccccc4)cc3)[C@@H]2C1	none (no result: HIV Env fusion, GAA850 FXN act)
Cc1nn(Cc2ccc(Cl)c(Cl)c2)c(C)c1NC(=O)c1noc2c1CCCCC2	HIV Env fusion 55.8 (no result: EWS-Fli block, F508del corr, PAX8 inh HTS)
CCCn1c(SCC(=O)Nc2nc3ccccc3s2)nc2c1c(=O)n(C)c(=O)n2C	HIV Env fusion 63.6 (no result: EWS-Fli block, F508del corr, PAX8 inh HTS)
COc1ccc2c(c1)OC/C(=C/c1cccs1)C2=O	PAX8 inh HTS 111.7 (no result: F508del corr)
Nc1c2c3c(sc2nc(=O)n1N)CCCC3	none
CN=c1scc(-c2cccs2)n1/N=C/c1ccc(O)c(O)c1O	none
COc1cccc(C(=O)N/N=C(/c2ccccc2)c2ccccn2)c1	PAX8 inh HTS 65 (no result: EWS-Fli block, F508del corr)
COc1cccc(S(=O)(=O)N2CCCCN3[C@H](CO)[C@@H](c4ccc(C#CC(C)C)cc4)[C@@H]3C2)c1	none (no result: HIV Env fusion, GAA850 FXN act)
CCCNC(=O)C[C@@H]1C[C@@H]2c3cc(NC(=O)c4cccnc4)ccc3O[C@@H]2[C@H](CO)O1	none (no result: GAA850 FXN act)
COc1ccc(NC(=O)COc2cc(C)cc(C)c2)cc1S(=O)(=O)N1CCCCC1	HIV Env fusion 60.6
COc1ccc(NC(=O)Nc2ccc3c(c2)C(=O)N([C@H](C)CO)C[C@@H](C)[C@@H](CN(C)Cc2ccc(C(F)(F)F)cc2)OCCCC[C@H](C)O3)cc1	PAX8 inh HTS 73 (no result: GAA850 FXN act)
Cc1cccc(S(=O)(=O)N2CCCCN3[C@H](CO)[C@H](c4ccc(C#CC(C)C)cc4)[C@H]3C2)c1	PAX8 inh HTS 78.2 (no result: HIV Env fusion, GAA850 FXN act)

Source: PubChem
